Hit rate of the full screen: of about 5,500 compounds, about 2,000 (36%) were called active. Roughly 18% stayed inconclusive and do not appear here. Rule as the data show it: active = normalized growth mostly below about 0.91 (no sharp cut-off); inconclusive = no clear call, values can overlap the other calls; inactive = mostly above about 0.92. The list shows a part of the results.
Experiment: chemical genetic growth profiling, strain panel (AID 1159580);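 also: tested at 20 µM; growth read once vehicle control cultures reached saturation at 30 °C; 1 = growth at the plate median or of vehicle wells; lower values mean less growth of the strain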
Conditions: growth OD
[1] = S. cerevisiae deletion strains, locus YAL040C, strain CLN3, hits give low values
[2] = S. cerevisiae deletion strains, locus YCL061C, strain MRC1 (second series), hits give low values
[3] = S. cerevisiae deletion strains, locus YDR150W, strain NUM1, hits give low values
[4] = S. cerevisiae deletion strains, locus YDR363W, strain ESC2, hits give low values
[5] = S. cerevisiae deletion strains, locus YER002W, strain NOP16, hits give low values
[6] = S. cerevisiae deletion strains, locus YGR229C, strain SMI1, hits give low values
[7] = S. cerevisiae deletion strains, locus YJR075W, strain HOC1, hits give low values
[8] = S. cerevisiae deletion strains, locus YMR263W, strain SAP30, hits give low values
[9] = S. cerevisiae deletion strains, locus YMR307W, strain GAS1, hits give low values
[10] = S. cerevisiae deletion strains, locus YNL128W, strain TEP1, hits give low values
[11] = S. cerevisiae deletion strains, locus YNL175C, strain NOP13, hits give low values
[12] = S. cerevisiae deletion strains, locus YNL197C, strain WHI3, hits give low values
[13] = S. cerevisiae deletion strains, locus YNL224C, strain SQS1, hits give low values
[14] = S. cerevisiae deletion strains, locus YNL322C, strain KRE1, hits give low values
[15] = S. cerevisiae deletion strains, locus YOR083W, strain WHI5 (second series), hits give low values
[16] = S. cerevisiae deletion strains, locus YPL241C, strain CIN2, hits give low values
[17] = S. cerevisiae deletion strains, locus YNL153C, strain GIM3, hits give low values
[18] = S. cerevisiae deletion strains, locus YAL013W, strain DEP1, hits give low values
[19] = S. cerevisiae deletion strains, locus YGR078C, strain PAC10, hits give low values
[20] = S. cerevisiae deletion strains, locus YPL055C, strain LGE1, hits give low values

Measured: normalized growth

CCCN1CCOC2c3cc(O)ccc3OCC21 (stereo not given)
inactive: [1] 0.983 | [2] 0.993 | [3] 0.988 | [4] 0.96 | [5] 1 | [6] 1.03 | [7] 1.01 | [8] 1 | [9] 1.02 | [10] 0.993 | [11] 0.984 | [12] 0.975 | [13] 1 | [14] 0.994 | [15] 0.983 | [16] 0.998

CCCN1CC[C@@H]2c3cc(O)ccc3CC[C@@H]21
inactive: [1] 1.02 | [2] 1.01 | [4] 1.01 | [5] 1.01 | [9] 1 | [17] 1.04 | [11] 1.01 | [12] 1.01 | [13] 1.02 | [14] 1.01 | [15] 1.01

COc1ccc2c(c1O)-c1cccc3c1[C@@H](C2)N(C)CC3
inactive: [18] 0.986 | [1] 0.995 | [2] 1.01 | [4] 0.994 | [5] 1.01 | [19] 1.05 | [6] 1.02 | [7] 1 | [8] 0.994 | [9] 1.02 | [10] 1.01 | [11] 1.02 | [12] 1.02 | [13] 1.01 | [14] 0.985 | [15] 0.972 | [20] 0.989 | [16] 1.01

COc1cc2c3cc1Oc1cc(ccc1O)OC1c4c(cc(OC)c(O)c4Oc4ccc(cc4)CC3N(C)CC2)CCN1C (stereo not given)
inactive: [18] 0.992 | S. cerevisiae deletion strains, locus YBR021W, strain FUR4, hits give low values 0.971 | S. cerevisiae deletion strains, locus YBR229C, strain ROT2, hits give low values 0.993 | S. cerevisiae deletion strains, locus YCL029C, strain bik1, hits give low values 0.967 | S. cerevisiae deletion strains, locus YDL035C, strain GPR1, hits give low values 0.978 | S. cerevisiae deletion strains, locus YDL074C, strain BRE1, hits give low values 1.02 | S. cerevisiae deletion strains, locus YDL101C, strain DUN1, hits give low values 0.993 | S. cerevisiae deletion strains, locus YDL134C, strain PPH21, hits give low values 0.996 | S. cerevisiae deletion strains, locus YDL185W, strain tfp1, hits give low values 0.966 | S. cerevisiae deletion strains, locus YDL192W, strain arf1, hits give low values 0.981 | S. cerevisiae deletion strains, locus YDR101C, strain arx1, hits give low values 0.983 | [3] 0.995 | S. cerevisiae deletion strains, locus YDR162C, strain NBP2, hits give low values 1.01 | S. cerevisiae deletion strains, locus YDR318W, strain mcm21, hits give low values 0.965 | S. cerevisiae deletion strains, locus YDR388W, hits give low values 0.989 | S. cerevisiae deletion strains, locus YDR502C, strain sam2, hits give low values 0.984 | S. cerevisiae deletion strains, locus YEL061C, strain CIN8, hits give low values 0.985 | S. cerevisiae deletion strains, locus YER110C, hits give low values 0.966 | S. cerevisiae deletion strains, locus YER155C, strain BEM2, hits give low values 0.999 | S. cerevisiae deletion strains, locus YER167W, strain BCK2, hits give low values 0.958 | S. cerevisiae deletion strains, locus YGL078C, strain dbp3, hits give low values 0.979 | S. cerevisiae deletion strains, locus YGL086W, strain mad1, hits give low values 0.963 | S. cerevisiae deletion strains, locus YGL248W, strain PDE1, hits give low values 0.999 | [19] 1.02 | S. cerevisiae deletion strains, locus YGR135W, strain pre9, hits give low values 0.991 | [6] 1.01 | S. cerevisiae deletion strains, locus YGR252W, strain gcn5, hits give low values 0.925 | S. cerevisiae deletion strains, locus YHR030C, strain SLT2, hits give low values 0.972 | S. cerevisiae deletion strains, locus YHR079C, strain IRE1 (second series), hits give low values 0.992 | S. cerevisiae deletion strains, locus YHR094C, strain hxt1, hits give low values 0.957 | S. cerevisiae deletion strains, locus YHR129C, strain ARP1, hits give low values 0.997 | S. cerevisiae deletion strains, locus YHR200W, strain rpn10, hits give low values 0.964 | S. cerevisiae deletion strains, locus YIL066C, strain RNR3, hits give low values 0.996 | S. cerevisiae deletion strains, locus YIL073C, strain SPO22, hits give low values 0.899 | S. cerevisiae deletion strains, locus YIL125W, strain kgd1, hits give low values 0.984 | S. cerevisiae deletion strains, locus YIR030C, strain dcg1, hits give low values 0.978 | S. cerevisiae deletion strains, locus YJL095W, strain BCK1, hits give low values 1.03 | S. cerevisiae deletion strains, locus YJL134W, strain LCB3, hits give low values 0.99 | S. cerevisiae deletion strains, locus YJL168C, strain set2, hits give low values 0.986 | S. cerevisiae deletion strains, locus YJL187C, strain SWE1 (second series), hits give low values 0.999 | S. cerevisiae deletion strains, locus YJR043C, strain POL32, hits give low values 0.952 | [7] 1.05 | S. cerevisiae deletion strains, locus YKL009W, strain mrt4, hits give low values 0.977 | S. cerevisiae deletion strains, locus YKL068W, hits give low values 0.975 | S. cerevisiae deletion strains, locus YKL085W, strain MDH1 (second series), hits give low values 0.995 | S. cerevisiae deletion strains, locus YKL085W, strain MDH1, hits give low values 0.995 | S. cerevisiae deletion strains, locus YKL190W, strain CNB1, hits give low values 0.998 | S. cerevisiae deletion strains, locus YKR001C, strain vps1, hits give low values 0.969 | S. cerevisiae deletion strains, locus YLR039C, strain RIC1, hits give low values 0.942 | S. cerevisiae deletion strains, locus YLR058C, strain SHM2, hits give low values 0.988 | S. cerevisiae deletion strains, locus YLR102C, strain apc9, hits give low values 0.98 | S. cerevisiae deletion strains, locus YLR262C, strain YPT6, hits give low values 0.982 | S. cerevisiae deletion strains, locus YLR268W, strain sec22, hits give low values 1 | S. cerevisiae deletion strains, locus YLR330W, strain CHS5, hits give low values 0.987 | S. cerevisiae deletion strains, locus YLR342W, strain FKS1 (second series), hits give low values 0.957 | S. cerevisiae deletion strains, locus YLR371W, strain rom2, hits give low values 0.968 | S. cerevisiae deletion strains, locus YLR418C, strain cdc73, hits give low values 1.02 | S. cerevisiae deletion strains, locus YML016C, strain PPZ1, hits give low values 0.99 | S. cerevisiae deletion strains, locus YML032C, strain rad52, hits give low values 0.951 | S. cerevisiae deletion strains, locus YML124C, strain tub3, hits give low values 0.976 | S. cerevisiae deletion strains, locus YMR078C, strain ctf18, hits give low values 0.968 | S. cerevisiae deletion strains, locus YMR223W, strain ubp8, hits give low values 0.951 | [8] 1.01 | [9] 0.955 | S. cerevisiae deletion strains, locus YNL067W, strain RPL9B, hits give low values 1 | [10] 0.99 | [17] 1.02 | S. cerevisiae deletion strains, locus YNL233W, strain BNI4, hits give low values 1.02 | S. cerevisiae deletion strains, locus YNL250W, strain rad50, hits give low values 0.973 | S. cerevisiae deletion strains, locus YNL271C, strain bni1, hits give low values 0.993 | S. cerevisiae deletion strains, locus YNL298W, strain CLA4, hits give low values 0.967 | S. cerevisiae deletion strains, locus YNL307C, strain MCK1, hits give low values 0.952 | [14] 0.979 | S. cerevisiae deletion strains, locus YNR052C, strain pop2, hits give low values 0.961 | S. cerevisiae deletion strains, locus YOL006C, strain TOP1, hits give low values 1.03 | S. cerevisiae deletion strains, locus YOL012C, strain htz1 1.06 | S. cerevisiae deletion strains, locus YOL147C, strain pex11, hits give low values 0.973 | S. cerevisiae deletion strains, locus YOR061W, strain CKA2, hits give low values 0.998 | S. cerevisiae deletion strains, locus YOR069W, strain VPS5, hits give low values 0.991 | S. cerevisiae deletion strains, locus YOR136W, strain idh2, hits give low values 0.96 | S. cerevisiae deletion strains, locus YOR144C, strain elg1, hits give low values 0.982 | S. cerevisiae deletion strains, locus YOR184W, strain ser1, hits give low values 0.93 | S. cerevisiae deletion strains, locus YOR316C, strain cot1, hits give low values 0.977 | [20] 1 | [16] 0.997 | S. cerevisiae deletion strains, locus YPR119W, strain clb2, hits give low values 0.989 | S. cerevisiae deletion strains, locus YPR141C, strain kar3, hits give low values 0.99 | S. cerevisiae deletion strains, locus YPR163C, strain tif3, hits give low values 0.96 | S. cerevisiae deletion strains, locus YPR167C, strain met16, hits give low values 0.98 | S. cerevisiae deletion strains, strain wtn01, hits give low values 1.01 | S. cerevisiae strains, strain wild type, hits give low values 0.989

CCCN1CCO[C@@H]2c3cc(O)ccc3OC[C@H]21
inactive: [18] 0.981 | [1] 1.09 | [2] 1 | [3] 0.999 | [4] 1.03 | [5] 0.989 | [19] 1.01 | [7] 0.993 | [9] 0.981 | [17] 0.97 | [11] 1.02 | [12] 1 | [13] 0.993 | [15] 1.02

Source: PubChem BioAssay AID1159580 (chemical genetic matrix, 2015)
